Bioassay records (PubChem BioAssay)
In the library only some 2.6% were active in any assay of this set; here they are far more common.
pPAFAH FP inh: pPAFAH enzyme inhibitors, primary screen, biochemical, fluorescence polarization, human. AID 463082, 2010. inhibition, % at 3.39 µM. 330,000 compounds, 1.5% hits. recombinant pPAFAH, FP-rhodamine probe fluorescence polarization. Platelet-activating factor acetylhydrolase (Homo sapiens), Q13093;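 active = inhibition above the mean inhibition across the screen plus 3 SD, cut at about 25% in these data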;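 note: inhibitors block binding of the rhodamine activity-based probe so polarization drops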
PKA-R2B act: activators of PKA-R2B holoenzyme, primary screen, biochemical, fluorescence polarization, Cy5-IP20, human; activation, % at 11.4 µM; PKA-R2B holoenzyme dissociation; R2B truncated from residue 108, S112A mutant; 0% DMSO only, 100% 113 µM cGMP; cAMP-dependent protein kinase catalytic subunit beta (Homo sapiens) + cAMP-dependent …; AID 504700, 2011; 340,000 compounds, 0.079% hits;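 active = activation above a cutoff set at the mean over all compounds plus 3 SD, cut at about 18% in these data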;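 note: higher means more holoenzyme dissociation and a rise in polarization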
Target sequence (P31323 whole entry, looked up, other chains not shown, the tested form may be a part): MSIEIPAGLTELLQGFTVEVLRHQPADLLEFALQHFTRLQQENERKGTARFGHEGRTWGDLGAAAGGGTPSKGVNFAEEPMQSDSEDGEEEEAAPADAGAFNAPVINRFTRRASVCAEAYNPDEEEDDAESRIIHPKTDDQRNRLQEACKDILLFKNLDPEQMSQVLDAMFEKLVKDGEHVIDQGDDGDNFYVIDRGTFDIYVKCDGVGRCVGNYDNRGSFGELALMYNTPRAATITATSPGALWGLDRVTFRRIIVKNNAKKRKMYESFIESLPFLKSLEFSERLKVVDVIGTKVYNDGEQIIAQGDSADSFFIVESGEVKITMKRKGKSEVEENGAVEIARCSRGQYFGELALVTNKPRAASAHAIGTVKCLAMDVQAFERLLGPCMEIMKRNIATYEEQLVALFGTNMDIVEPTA
PKA-R1A act: activators of PKA-R1A holoenzyme, primary screen, biochemical, fluorescence polarization, Cy5-IP20, bovine R1A, mouse PKAc. activation, % at 11.4 µM. PKA-R1A dissociation; scaled: DMSO 0%, 113 µM cGMP 100%. cAMP-dependent protein kinase type I-alpha regulatory subunit (Bos taurus) + …. 340,000 compounds, 0.083% hits. AID 504707, 2011;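 active = percent activation above the mean of all tested compounds plus 3 SD, cut at about 19% in these data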;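 note: higher means more PKAc released from R1A so a rise in polarization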
PAFAH1B2 FP inh: PAFAH1B2 enzyme inhibitors, primary screen, biochemical, fluorescence polarization, human | inhibition, % at 3.39 µM | recombinant PAFAH1B2, FP-rhodamine activity probe | Platelet-activating factor acetylhydrolase IB subunit alpha2 (Homo sapiens), P68402 | AID 492953, 2010 | 340,000 compounds, 1.2% hits;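 active = inhibition above the mean of all tested compounds plus 3 SD, cut at about 24% in these data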
Target sequence (P68402 whole entry, looked up): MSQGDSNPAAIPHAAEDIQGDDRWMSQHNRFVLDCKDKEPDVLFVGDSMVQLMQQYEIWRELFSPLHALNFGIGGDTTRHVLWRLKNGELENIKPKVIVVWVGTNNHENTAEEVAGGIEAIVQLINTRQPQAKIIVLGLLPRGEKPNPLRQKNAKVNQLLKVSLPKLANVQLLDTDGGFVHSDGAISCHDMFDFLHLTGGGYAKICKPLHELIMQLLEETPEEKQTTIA
PAFAH2 FP inh: PAFAH2 enzyme inhibitors, primary screen, biochemical, fluorescence polarization, human. 340,000 compounds, 0.99% hits. recombinant PAFAH2, FP-rhodamine activity probe. inhibition, % at 3.39 µM. Platelet-activating factor acetylhydrolase 2, cytoplasmic (Homo sapiens), Q99487;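 active = inhibition above the mean over all tested compounds plus 3 SD, cut at about 30% in these data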;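 note: inhibitors block probe labeling of enzyme so polarization drops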
PAFAH1B3 FP inh: PAFAH1B3 enzyme inhibitors, primary screen, biochemical, fluorescence polarization, human; Platelet-activating factor acetylhydrolase IB subunit alpha1 (Homo sapiens), Q15102; recombinant PAFAH1B3, FP-rhodamine probe; inhibition, % at 3.39 µM; 340,000 compounds, 0.28% hits;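 active = inhibition above the screen-wide average of all tested compounds plus 3 SD, cut at about 25% in these data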
Numbers stand for hits; – = inactive; · = no result given.

SMILES | pPAFAH FP inh | PKA-R2B act | PKA-R1A act | PAFAH1B2 FP inh | PAFAH2 FP inh | PAFAH1B3 FP inh
Cc1ccccc1OCc1nnc(SC(C)C(=O)O)n1Cc1ccccc1 (stereo not drawn) | – | – | – | – | – | –
COC(=O)c1ccc(C(c2c(C)n(C)n(-c3ccccc3)c2=O)c2c(C)n(C)n(-c3ccccc3)c2=O)cc1 | – | – | – | – | – | –
CC(NC(=O)COC(=O)c1ccc(N(C)C)cc1)c1ccccc1 (stereo not drawn) | 32.8 | – | – | – | 78.7 | –
O=C(O)c1cccc(N2C(=O)/C(=C/c3ccc(SCc4ccc(Cl)cc4)o3)SC2=S)c1 | · | – | – | 33.9 | – | –
COc1cccc(OC)c1C(=O)OCC(=O)NCC1CCCCC1 | · | – | – | · | · | ·
O=C(OCc1c(Cl)cccc1Cl)c1cccnc1Cl | 31.6 | – | – | – | – | –
Cc1cc(-c2ccccc2)n[nH]1 | – | – | – | – | – | –
Cc1cccc(NC(=O)CN2C(=O)S/C(=C\c3ccc(O)c([N+](=O)[O-])c3)C2=O)c1 | 29.4 | – | – | – | – | 26.3
CC1=C(C#N)C(=O)N(C2CCS(=O)(=O)C2)C(=O)/C1=C\c1ccco1 (stereo not drawn) | 93 | · | · | · | · | ·
O=[N+]([O-])c1cccc(N/N=C/c2cc([N+](=O)[O-])ccc2O)c1 | 28 | – | – | – | 39 | –
O=C1CS(=O)(=O)N(Cc2cccc(F)c2)c2ccc(Br)cc21 | – | – | – | – | – | –
CCN(CC)S(=O)(=O)c1ccc(C)c(NC(=O)COC(=O)CCC(=O)c2cccs2)c1 | – | – | – | – | – | –
OCC[C@@H]1C[C@H](O)[C@@H](O)[C@@]2(CCCCO2)O1 | – | – | – | – | – | –
O=[N+]([O-])c1cc(C2Nc3cccc4cccc(c34)N2)ccc1Cl | – | – | – | 37 | – | –
CC(C)=CCCC(C)=CCN1C(=O)CN(C)C1=O | · | – | – | · | · | ·
Nc1[nH]ncc1-c1ccc(F)cc1 | 29.8 | – | – | – | – | –
O=C(/C=C(\O)c1ccc(Cl)cc1)C(=O)NNC(=O)C(O)(c1ccccc1)c1ccccc1 | 27 | – | – | – | – | –
O=[N+]([O-])c1ccc2c(c1)C(N1CCOCC1)/C(=C/COc1ccc(Cl)cc1Cl)O2 (stereo not drawn) | – | – | – | 24.4 | – | –
O=C(N/N=C/c1cc([N+](=O)[O-])ccc1O)Nc1ccccc1 | – | – | – | 32 | – | –
O=C(c1ccco1)N1CCN(c2ccc(F)cc2)CC1 | – | – | – | – | – | –
O=C(OCc1c(Cl)cccc1Cl)c1cccnc1 | 33.1 | – | – | – | – | –
CCCCCCSc1ccc(-c2nc3ccc(C)cn3c2NCc2ccccc2)cc1OC | 26 | – | – | – | – | –
O=C(NCc1ccccc1F)C1CCCN(c2cnccn2)C1 (stereo not drawn) | – | – | – | – | – | –
COCC(C)n1c(SC(C)C(=O)NC2CCCCC2C)nc2ccccc2c1=O (stereo not drawn) | – | – | – | – | – | –
CCN(CC)c1ccc(NC(=O)CSc2ccsc2[N+](=O)[O-])c(C)c1 | 28.1 | – | – | – | – | –
SMILES | pPAFAH FP inh | PKA-R2B act | PKA-R1A act | PAFAH1B2 FP inh | PAFAH2 FP inh | PAFAH1B3 FP inh
Cc1ccc(-n2c(Cc3cccs3)nnc2SCC(=O)Nc2ccc(S(N)(=O)=O)cc2)cc1 | 26 | – | – | – | – | –
COc1cc(CNc2ccc(N3CCCC3)cc2)ccc1OCc1ccccc1F | – | – | – | – | – | –
O=C(CCNC(=O)c1ccc(Br)cc1)NCCCN1CCCC1=O | – | – | – | – | – | –
CC(C)(C)CC(C)(C)c1ccc(O)c(CN2CCN(CCC#N)CC2)c1 | – | – | – | 41.5 | – | –
CC1Sc2ccc(C(=O)OCc3ccccc3Cl)cc2NC1=O (stereo not drawn) | 29 | – | – | – | – | –
COCCn1c(N)c(S(=O)(=O)c2cccs2)c2nc3ccccc3nc21 | – | – | – | 25 | – | 48
O=C(N/N=C/c1ccc(F)cc1)c1cc(-c2ccco2)nc2ccccc12 | 30 | – | – | – | – | –
O=C1[C@@H]2[C@H](C(=O)N1CC(O)COCc1ccccc1)C1C=C[C@H]2C1 (stereo partly drawn) | · | – | – | – | – | –
COc1ccc(Cl)cc1NC(=O)CN(C)C1CCS(=O)(=O)C1 (stereo not drawn) | – | – | – | – | – | –
NC(=NCCc1ccc(Cl)cc1)NS(=O)(=O)c1ccccc1 | – | – | – | 53.6 | – | –
COC(=O)c1cc(S(=O)(=O)N2CCN(C3CCCCC3)CC2)c[nH]1 | – | – | – | – | – | –
O=C(O)c1ccc(CNC(=O)C23CC4CC(CC(C4)C2)C3)cc1 | – | – | – | 29.0 | – | –
Cc1ccc(C(=O)N2CCN(c3ccc(NC(=S)NC(=O)Cc4ccccc4)cc3)CC2)cc1 | 25 | – | – | – | – | –
O=C(O)C(c1ccccc1)N1C(=O)/C(=C\c2ccc(O)c(O)c2)SC1=S (stereo not drawn) | 30 | – | – | – | – | –
Cc1ccc(S(=O)(=O)NCc2ccc(C(=O)N3CCN(c4ccccn4)CC3)cc2)cc1 | – | – | – | – | – | –
COC(=O)N/N=C/c1cc(Br)ccc1O | – | – | – | – | – | –
O=C(NC1CCCCCC1)c1c(O)c2ccccc2[nH]c1=O | – | – | – | – | – | –
O=C1CCN(S(=O)(=O)c2ccc(Cl)cc2)CC1 | – | – | – | 24.8 | – | –
C[C@@H]1COC(=O)[C@H](Cc2ccc(F)cc2)C/C=C\C[C@@H](CC(=O)N[C@H](CO)Cc2ccccc2)C(=O)N1 | – | – | – | 26.9 | – | –
COc1ccc(CNCc2cccc(Oc3ccccc3)c2)cc1 | – | – | – | – | – | –
